Assay outcomes: PubChem, several laboratories
GDH-TPI counter-1 = GDH-TPI coupling enzyme inhibitors, primary screen, artefact control for M. tuberculosis FBA inhibitor project, biochemical, absorbance, full deck. inhibition, % at 4.8 µM. 360,000 compounds, 1.2% hits. GDH-TPI coupled enzyme counterscreen, NADH absorbance; in the data active = inhibition above about 30%;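 note: 0% = DMSO wells and 100% = wells lacking the enzyme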
Rv3671c inh = Rv3671c serine protease inhibitors, primary screen, biochemical, fluorescence polarization, M. tuberculosis H37Rv. AID 2606, 2010. P9WHR9. inhibition, % at 5.96 µM. 320,000 compounds, 0.048% hits; in the data active = inhibition above about 38%;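 note: extracellular domain of Rv3671c used as enzyme; 0% = enzyme with DMSO and 100% = no enzyme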
Mtb FBA inh = Mtb FBA enzyme inhibitors, primary screen, biochemical, fluorescence, strain H37Rv; Fructose-bisphosphate aldolase (Mycobacterium tuberculosis (strain ATCC 25618 / H37Rv)), …; inhibition, % at 1 µM; 360,000 compounds, 2.3% hits; purified M. tuberculosis FBA, fluorescence read-out;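 note: 0% = vehicle and 100% = reference inhibitor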
Target sequence (P9WQA3 whole entry, looked up): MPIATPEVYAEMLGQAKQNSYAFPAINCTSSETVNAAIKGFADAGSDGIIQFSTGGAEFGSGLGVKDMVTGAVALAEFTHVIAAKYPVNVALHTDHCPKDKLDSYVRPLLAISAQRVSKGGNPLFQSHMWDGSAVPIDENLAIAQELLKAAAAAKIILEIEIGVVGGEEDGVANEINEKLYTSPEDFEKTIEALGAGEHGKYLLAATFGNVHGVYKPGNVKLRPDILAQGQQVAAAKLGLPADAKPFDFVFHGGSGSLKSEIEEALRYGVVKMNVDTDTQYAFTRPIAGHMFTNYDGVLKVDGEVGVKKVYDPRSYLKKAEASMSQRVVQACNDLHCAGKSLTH
BioA inh = M. tuberculosis BioA enzyme inhibitors, primary screen, biochemical, plate reader, single point, HTS; purified M. tuberculosis BioA enzyme; 360,000 compounds, 0.096% hits; inhibition, % at 9.99 µM; in the data active = inhibition above about 40%
FadD28 binding = inhibitors of FadD28 bisubstrate probe binding, primary screen, biochemical, fluorescence polarization, single point. Mycobacterium tuberculosis FadD28 fatty-acid-AMP ligase. inhibition, % at 12.5 µM. AID 588549, 2011. 360,000 compounds, 0.22% hits; in the data active = inhibition above about 8.5%, passing the limit was not always enough
Mtb FBA confirm = M. tuberculosis aldolase blockers, biochemical, fluorescence, strain H37Rv, confirmation. shares compounds with Mtb FBA inh. purified M. tuberculosis FBA, fluorescence read-out. inhibition, % at 1 µM. 5,600 compounds, 78% hits;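 note: 0% = vehicle wells and 100% = reference inhibitor wells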
GDH-TPI counter-2 = GDH-TPI coupling enzyme inhibitors, artefact control for M. tuberculosis FBA inhibitor project, biochemical, fluorescence, high throughput | AID 652141, 2013 | shares compounds with Mtb FBA inh | 5,600 compounds, 81% hits | GDH-TPI coupled enzyme counterscreen | inhibition, % at 1 µM; in the data active = inhibition above about 10%
An asterisk follows results filed as active; nt = not tested or not shown; + = active, no number. Compounds with a hit are over-represented: about 3% of the library has one in this group of screens. Cut-off read from the data, not from the text of the source, unless noted: active = inhibition above about 27%; inactive = the rest.

SMILES	GDH-TPI counter-1	Rv3671c inh	Mtb FBA inh	BioA inh	FadD28 binding	Mtb FBA confirm	GDH-TPI counter-2
C[C@@H]1CN([C@@H](C)CO)C(=O)c2cc(NC(=O)Nc3ccc4c(c3)OCO4)ccc2O[C@@H]1CN(C)Cc1ccc(-c2ccccc2)cc1	nt	nt	nt	-1.3	nt	nt	nt
CNC[C@@H]1Oc2ccc(NS(=O)(=O)c3ccc(F)cc3)cc2C(=O)N([C@H](C)CO)C[C@@H]1C	nt	nt	nt	-2.5	nt	nt	nt
C/C=C(/C)C(=O)O[C@H]1[C@@H](O)c2c(ccc3ccc(=O)oc23)OC1(C)C	20.2	-4.1	34.3*	-1.7	-1.3	92.8*	79.5*
O=C(COc1ccc2ccc(=O)oc2c1)NC1CCCC1	10.7	-6.7	18.0	3.7	-2.0	nt	nt
COc1ccc(-c2cc(C(=O)N3CCCCCC3)c3ccccc3n2)cc1OC	11.6	nt	3.0	-0.8	-4.2	nt	nt
Cc1ccc(CCNC(=O)C2CCCN(S(=O)(=O)c3c(C)noc3C)C2)cc1 (stereo unspecified)	6.9	-3.1	2.7	-0.5	-0.6	nt	nt
O=C(NCc1cc2ccccc2[nH]1)C1CCC(=O)N(CCCN2CCCC2=O)C1 (stereo unspecified)	4.8	-2.4	30.0*	-3.1	0.8	62.4*	32.2*
CNC[C@H]1OCCCC[C@@H](C)Oc2ccc(NC(=O)Nc3ccccc3)cc2C(=O)N([C@H](C)CO)C[C@H]1C	nt	nt	nt	1.7	nt	nt	nt
CCCc1cc(=O)oc2c(CN3CCN(C)CC3)c(O)ccc12	13.2	12.1	nt	11.3	-3.9	nt	nt
CCOC(=O)COc1nc(-c2ccco2)cc(-c2ccco2)c1C#N	14.6	1.6	79.8*	0.6	-2.8	15.7	14.2*
CCN(CC)c1ccc2c(Cl)cc(=O)oc2c1	nt	-4.8	nt	nt	nt	nt	nt
O=C(NC[C@H]1[C@@H](c2ccccc2)[C@@H](CO)N1Cc1ccccn1)C1CC1	nt	nt	nt	0.1	nt	nt	nt
O=[N+]([O-])c1cc(O)c(O)c([N+](=O)[O-])c1	9.8	12.4	-8.3	2.1	0.5	nt	nt
COc1ccc2nc(SCC(=O)O)nc(C)c2c1	3.1	-1.7	38.9*	0.2	-2.3	101.5*	90.0*
O=C(N/N=C/c1cc(Br)c(Br)o1)C(O)c1ccccc1 (stereo unspecified)	10.9	1.8	0.7	nt	0.9	nt	nt
O=c1nc2n(Cc3ccccc3)c3ccccc3cc-2c(=O)[nH]1	nt	0.2	nt	nt	nt	nt	nt
CCOC(=O)c1cn2nc(Oc3ccc(C(=O)OC)cc3)ccc2n1	10.2	-1.7	99.9*	nt	-2.5	+	+
COc1ccc(CCNC(=O)c2ccccc2C(=O)NCCc2ccc(OC)cc2)cc1	3.7	-6.6	-2.4	0.4	-3.2	nt	nt
Cc1c(CCC(=O)O)c(=O)oc2cc(OCc3cccc(F)c3)ccc12	7.9	-4.3	86.0*	3.6	-2.4	8.8	0.1
CCOC(=O)N1CCN(C(=O)c2cn(CCOC)c(=O)c3c2c2ccccc2n3C)CC1	17.7	-2.6	42.7*	0.5	-2.9	+	+
CCO/C=C1/C(=O)N(c2ccccc2OC)C(=O)c2ccccc21	1.9	-15.5	34.6*	nt	-2.5	95.5*	80.7*
O=C1C(=O)N(Cc2cccnc2)C(c2cccc([N+](=O)[O-])c2)/C1=C(\O)c1ccc2c(c1)OCCO2 (stereo unspecified)	20.2	0.5	-2.9	1.4	-3.3	nt	nt
COC(=O)CC(=O)CSc1nc2c(cc1C#N)CCCCC2	15.6	10.5	39.1*	nt	-0.1	140.7*	97.8*
Cn1c(-c2ccccc2O)cc2ccccc21	-4.0	-9.9	31.7*	1.4	-2.8	139.8*	118.6*
Cc1c(C(=O)OCC(=O)NCCN2C(=O)CSC2=O)oc2c1ccc1ccccc12	11.8	-9.8	63.4*	3.6	-1.3	160.1*	134.0*
SMILES	GDH-TPI counter-1	Rv3671c inh	Mtb FBA inh	BioA inh	FadD28 binding	Mtb FBA confirm	GDH-TPI counter-2
CCOC(=O)c1cc2c(C(F)(F)F)cc(-c3cccnc3)nc2o1	13.1	3.3	2.5	-0.1	-1.1	nt	nt
COc1ccc(O)c(C(=O)CC(=O)c2ccc(F)cc2)c1	15.5	-3.3	80.5*	0.1	-1.4	79.5*	52.0*
CCCCC[n+]1cccc2c3ccccc3ccc21	8.7	-2.3	100.4*	nt	-0.2	85.2*	60.8*
CCc1ccc(CN2CCN(C(=O)Cc3ccccc3)CC2)cc1	-6.1	8.4	-0.8	nt	-2.5	nt	nt
COc1cc2c(c3ccccc13)CCCC2=O	11.5	nt	110.3*	-1.2	-0.4	115.9*	91.2*
CCC(=O)Nc1ccc2c(c1)C(=O)N(C)C[C@H](OC)[C@H](C)CN(C(=O)c1ccncc1)[C@@H](C)CO2	nt	nt	nt	-1.7	nt	nt	nt
CC1=CC=CC2=NC(=O)CC(C)(C(=O)N(CC(=O)NC3CCCC3)Cc3ccc(Cl)cc3)N12 (stereo unspecified)	15.6	4.2	105.6*	-2.8	-2.2	+	+
CCO/C=C1/C(=O)N(c2ccc(OC)cc2)C(=O)c2ccccc21	-0.9	-9.7	12.2	-1.5	-0.4	nt	nt
CC(OC(=O)c1ccccc1NCCO)C(=O)NC1CCCCC1C (stereo unspecified)	4.3	4.3	95.8*	-0.5	-0.7	1.2	-3.7
c1ccc2c(NCCc3c[nH]c4ccccc34)c3ccccc3nc2c1	10.8	1.1	39.3*	3.1	-18.1	116.3*	94.8*
CCn1c2ccccc2c(=O)c2ccccc21	6.6	-4.0	87.1*	1.0	-1.6	5.0	-3.7
CC(=O)Nc1cnc(-c2ccccc2C(C)=O)cn1	7.1	nt	0.4	0.5	-3.1	nt	nt
CN(C(=O)OC(C)(C)C)c1ccc(-c2nc3ccccc3s2)cc1	18.5	-14.4	44.9*	8.4	-0.8	+	+
COc1ccc(C(=O)N/N=C\c2ccoc2)cc1	14.2	2.5	3.2	20.7	0.5	nt	nt
Cc1c(C)c2ccc(OCC(=O)N3CCN(C(=O)C4COc5ccccc5O4)CC3)cc2oc1=O (stereo unspecified)	12.7	-6.9	65.5*	1.7	0.4	29.0*	17.1*
Cc1nn(-c2ccccc2)c(C)c1N	-7.9	-3.5	-0.3	0.4	-2.1	nt	nt
COc1ccc(/C=N/c2oc(-c3ccccc3)cc2C#N)cc1OC	2.0	-0.4	48.4*	-2.9	-0.4	28.1*	24.6*
CN(C)/C=N/c1ncc(C(=O)c2ccc3ccccc3c2)s1	20.7	-2.1	3.5	3.0	-16.0	nt	nt
O=[N+]([O-])c1cccc(C=Nc2cccc3ccccc23)c1O	7.5	-6.1	38.9*	-3.0	-2.2	178.7*	157.0*
Cn1c2ccccc2c(=O)c2ccc(NCCc3cccs3)cc21	30.4	-13.2	108.8*	-1.4	-2.5	4.7	-0.7
